Shown are actives, neighbours in structure and some others; about 4.6% of the full set was active somewhere.
ADAM17 inh: inhibitors of human ADAM17. P78536. recombinant ADAM17, EDANS/DABCYL FRET peptide cleavage. inhibition, % at 6.95 µM. 0.83% of 370,000 active. AID 720648;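 active means inhibition above the mean of compounds lying between control limits plus 3 SD, set per campaign, cut at about 8.5% in these data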
NR3A LBD binder: modulates the human NR3A ligand-binding domain | NR3A LBD differential scanning fluorimetry, Tm shift; 0% = protein alone, 100% = glycine-bound protein | Tm shift relative to glycine control, % at 25 µM | 2.5% of 340,000 active | AID 1259313;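 active means melting temperature shift of at least 10% of the positive control shift, at one fixed dose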
FAS-TE inh: FAS thioesterase (human) inhibition; 0.67% of 360,000 active; inhibition, % at 15 µM; recombinant FAS-TE, OMFH fluorogenic substrate, fluorescence endpoint; P49327;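 active means compounds whose normalised, plate-corrected inhibition of enzyme fluorescence in the single-dose primary screen is 50% or more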
ADAM10 inh: inhibitors of human ADAM10; O14672; recombinant ADAM10, EDANS/DABCYL FRET peptide cleavage, 3 h; inhibition, % at 7 µM; 0.62% of 370,000 active; AID 720582;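 active means inhibition above a per-campaign cutoff equal to the mean of compounds falling between control-based bounds plus 3 SD, cut at about 20% in these data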
proKLK7 act: proKLK7 (human) activation, primary screen. P49862. purified proKLK7, EDANS-DABCYL substrate fluorescence; 100% is mature enzyme control, 0% vehicle. activation, % at 7 µM. 0.9% of 370,000 active;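 active means activation above the mean of all tested compounds plus 3 SD, computed per campaign excluding outliers beyond control limits, cut at about 13% in these data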
Target sequence (P49862 whole entry, looked up): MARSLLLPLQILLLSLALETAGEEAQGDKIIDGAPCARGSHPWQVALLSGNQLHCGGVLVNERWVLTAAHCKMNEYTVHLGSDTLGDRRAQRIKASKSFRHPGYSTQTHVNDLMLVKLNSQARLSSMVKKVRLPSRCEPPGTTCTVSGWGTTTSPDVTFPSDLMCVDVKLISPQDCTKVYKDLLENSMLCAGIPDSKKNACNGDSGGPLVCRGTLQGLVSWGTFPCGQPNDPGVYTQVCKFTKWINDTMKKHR
FAS-TE conf: FAS thioesterase (human) inhibition, confirmation; shares compounds with FAS-TE inh; recombinant FAS-TE, OMFH fluorogenic substrate, fluorescence; inhibition, % at 15 µM; 45% of 2,300 active;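 active means compounds inhibiting the enzyme by at least 50% at 15 µM in any one of the replicates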
Large screens that a line does not name were inactive (follow-up assays come after a bar, where shown).

COc1ccc(-c2cnnn2-c2ccc(NC(=O)c3ccc(S(=O)(=O)N4CCCCC4)cc3)cc2)cc1	FAS-TE inh 57.9 | FAS-TE conf inactive
CCN1C(=O)[C@H]2[C@@H](c3ccc(C)cc3)N3C(=O)N(c4cccc(Br)c4)C(=O)[C@@]3(Cc3ccccc3)[C@H]2C1=O	FAS-TE inh 67 | FAS-TE conf inactive
O=C(Cn1nc2ccccc2n1)N/N=C/c1cc([N+](=O)[O-])ccc1O	FAS-TE inh 57 | FAS-TE conf 75
COc1cccc2[nH]c3c(N4CCCC(C)C4)ncnc3c12 (stereo unspecified)	none
CCOc1cc(NS(=O)(=O)c2ccc(OC)cc2)c(OCC)cc1NC(=O)c1ccco1	none
CCN1CCN(CCCN(Cc2ccco2)C(=S)Nc2ccc(Cl)c(C)c2)CC1	none
CCCCCCCCN1C(=O)N2Cc3cc(F)ccc3C2CS1(=O)=O (stereo unspecified)	none (no result: NR3A LBD binder, FAS-TE inh)
O=C(OCc1cccc(C(F)(F)F)c1)c1cc([N+](=O)[O-])ccc1N1CCOCC1	FAS-TE inh 58 | FAS-TE conf 46
Cc1cc(Nc2ccccc2)n(-c2ccccc2)n1	none
COC(=O)[C@@]1(Cc2ccc(OC)cc2)[C@H]2c3cc(C(=O)N4CCCC4)n(CCc4c[nH]c5ccccc45)c3C[C@H]2CN1C(=O)c1ccccc1	FAS-TE inh 58 (no result: NR3A LBD binder) | FAS-TE conf inactive
COc1ccc(NC(=O)CC(Cc2ccccc2)C(=O)O)cc1 (stereo unspecified)	none
O=C(N/N=C/c1c[nH]c2ccccc12)c1ccn(Cc2ccc(Cl)cc2)n1	none
O=C(Nc1nc(-c2ccccc2)c(-c2ccccc2)s1)c1ccc(S(=O)(=O)N2CCCC2)cc1	FAS-TE inh 67 | FAS-TE conf inactive
CN(C(=O)COC(=O)c1cc([N+](=O)[O-])ccc1Cl)c1ccccc1	FAS-TE inh 52 | FAS-TE conf 62
O=C(CSc1ccccc1)N1CCC(Oc2cccnc2)CC1	none (no result: NR3A LBD binder, FAS-TE inh)
COc1ccc([N+](=O)[O-])cc1NC(=O)c1cn(-c2ccc(Cl)cc2)c(=O)c2ccccc12	FAS-TE inh 91 | FAS-TE conf inactive
O=C(Cn1cnc([N+](=O)[O-])n1)N/N=C/c1cc(Cl)ccc1O	FAS-TE inh 79 | FAS-TE conf 88
COc1ccc([N+](=O)[O-])cc1NC(=O)CCN1CCOCC1	none
COc1cc(NC(=O)c2csc(-c3ccncc3)n2)cc(C(=O)Nc2cccc(C(F)(F)F)c2)c1	none
Cc1nn(-c2ccccc2)c2sc(C(=O)NC3CCCC3)cc12	none (no result: NR3A LBD binder, FAS-TE inh)
O=C(Cc1ccc2c(c1)OCO2)N1CCC(n2nc(-c3ccccc3)oc2=O)CC1	none (no result: NR3A LBD binder, FAS-TE inh, proKLK7 act)
COCCn1c(=NC(=O)c2ccc(S(=O)(=O)N3CCCc4ccccc43)cc2)sc2cc(S(C)(=O)=O)ccc21	FAS-TE inh 84 | FAS-TE conf 32
COc1ccc([C@H]2OC(=O)C[C@@H]2C(=O)N2CCN(c3ccccc3Cl)CC2)cc1OC	none (no result: NR3A LBD binder, FAS-TE inh)
O=C(NCc1ccco1)/C(=C/c1ccc(F)cc1)NC(=O)c1ccccc1	none
O=C(CN(C(=O)c1ccccc1Cl)C1CCCCC1)Nc1ccc(Cl)c([N+](=O)[O-])c1	FAS-TE inh 62 | FAS-TE conf inactive
Cc1cc([N+](=O)[O-])nn1CC(=O)N/N=C/c1ccccc1Br	FAS-TE inh 63 | FAS-TE conf 68
CCc1cc2c(=O)c(-c3nc4ccccc4n3C)coc2c(CN2CCCC(C)C2)c1O (stereo unspecified)	none
COc1ccc([C@@H]2[C@@H]3C(=O)N(C(C)(C)C)C(=O)[C@@H]3[C@]3(CC(C)C)C(=O)N(c4ccc(C(F)(F)F)cc4)C(=O)N23)cc1	FAS-TE inh 67.0 | FAS-TE conf inactive
CCN1C(=O)[C@H]2[C@@H](c3ccc(C)cc3)N3C(=O)N(c4cccc(Cl)c4)C(=O)[C@@]3(Cc3ccc(Cl)cc3)[C@H]2C1=O	FAS-TE inh 86 | FAS-TE conf 53
O=C(/C=C/c1cccs1)N1CCC2(CC1)Oc1ccc(F)cc1C(=O)C21CC(c2ccc(Cl)cc2)=NO1 (stereo unspecified)	FAS-TE inh 62 | FAS-TE conf inactive
CCN1C(=O)[C@H]2[C@@H](c3ccc(C)cc3)N3C(=O)N(c4cccc(C)c4)C(=O)[C@@]3(Cc3ccccc3)[C@H]2C1=O	none
Cc1nc2ccc([N+](=O)[O-])cc2c(=O)n1Cc1ccc(Cl)cc1	FAS-TE inh 83 | FAS-TE conf 85
CCOc1cc(/C=C(\C#N)C(=O)Nc2ccccc2C(=O)O)ccc1OC(=O)c1ccc(C)cc1	FAS-TE inh 80 | FAS-TE conf inactive
C=CCN(CC#Cc1cccnc1)Cc1ccc(OC)cc1OC	none (no result: NR3A LBD binder, FAS-TE inh)
CCC[C@H]1[C@@H](NS(=O)(=O)c2ccccc2[N+](=O)[O-])CC[C@@]23CCCN2C(=O)CCC[C@@H]13	none (no result: NR3A LBD binder, FAS-TE inh, proKLK7 act)
CC(C)C[C@@H](NC(=O)OC(C)(C)C)C(=O)N1O[C@]23C=C[C@]14C[C@@H](O)CC[C@]4(C)C2CC[C@]1(C)[C@@H]([C@H](C)/C=C/[C@H](C)C(C)C)CC[C@H]13 (stereo partly specified)	none (no result: NR3A LBD binder, FAS-TE inh)
COc1ccc(/C=N/NC(=O)c2ccccc2OC)cc1COc1ccccc1[N+](=O)[O-]	none
COC(=O)[C@@]1(Cc2ccc(F)cc2)[C@H]2c3cc(C(=O)N4CCCC4)n(CCc4c[nH]c5ccccc45)c3C[C@H]2CN1C(=O)c1ccccc1	FAS-TE inh 62 (no result: NR3A LBD binder) | FAS-TE conf inactive
O=C(CCc1ccccc1)NC(NC(=S)Nc1ccc(Cl)cc1)C(Cl)(Cl)Cl (stereo unspecified)	NR3A LBD binder 27
CC(=O)Nc1cccc(NC(=O)c2cc(Cl)ccc2Cl)c1	none
Cc1ccc(NC(=O)c2ccc(S(=O)(=O)N3CC(C)CC(C)C3)cc2)cc1S(=O)(=O)N1CCOCC1 (stereo unspecified)	FAS-TE inh 50.1 | FAS-TE conf inactive
COc1ccc(-n2cc(COC(=O)NCCc3ccccc3)nn2)cc1	none (no result: NR3A LBD binder, FAS-TE inh)
CN(N=Cc1ccc([N+](=O)[O-])cc1)c1ccccn1	FAS-TE inh 50.2 (no result: NR3A LBD binder) | FAS-TE conf inactive
Cc1nn(Cc2ccc(F)cc2)c2sc(C(=O)Nc3ccc(N4CCOCC4)cc3N3CCOCC3)cc12	FAS-TE inh 52 | FAS-TE conf inactive
O=C(NCC(c1ccco1)N1CCc2ccccc2C1)c1ccc([N+](=O)[O-])cc1 (stereo unspecified)	FAS-TE inh 60 | FAS-TE conf inactive
O=C(COC(=O)c1c2c(nc3ccccc13)/C(=C\c1ccco1)CC2)NC1CCCC1	none
c1cc2ccn(CC3CC3)c2cc1-c1ccc2ccn(CC3CC3)c2c1	none (no result: NR3A LBD binder, FAS-TE inh)
O=C(c1ccc2c(c1)OCO2)N1CCC2(CC1)Oc1ccc(Cl)cc1C(=O)C21CC(c2ccccc2)=NO1 (stereo unspecified)	FAS-TE inh 54 | FAS-TE conf inactive
CCc1ccc(OCC(=O)N/N=C/c2cc([N+](=O)[O-])ccc2N2CCOCC2)cc1	FAS-TE inh 73 | FAS-TE conf inactive

Bioassay records as filed in PubChem BioAssay.
